p53 reactivation = mutant p53 re-activation in reporter cells. H1299 p53-A138V BP100-luciferase reporter, luminescence, 24 h. AID 504706. 0.063% of 320,000 active. Potency, µM (titrated, usually from 92.2 µM), without a hit: top-dose activity change, positive = activation, actives largely listed as activators; note: % of control where 0% means no effect; nearly all actives have a fitted effect of over 45% in size
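p53-null H1299 cells stably carrying temperature-sensitive p53-A138V and a BP100-luciferase reporter were pinned with compounds (4-point, 1:5 series) and held 24 hrs at 37 deg C. Luminescence was read 10 min after detection reagent.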
Rab9 prom act = activators of Rab9 promoter | Huh7 Rab9 promoter-luciferase reporter, luminescence, 24 h | Potency, µM (titrated, usually from 9.22 µM), inactives show at the top dose activation, negative = inhibition, usual class: activators | 2.8% of 320,000 active; note: % of control where 0% means no effect; nearly all actives have a fitted effect of over 60% in size
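Cell-based reporter: Huh7 stable for Rab9 promoter-driven luciferase, plated in reduced-serum medium with 10% FBS at 1500 cells/well, compound-treated 24 h at 37 °C, luminescence read after 10 min reagent.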
ELG1 genotoxic = genotoxicity induction in ELG1-luciferase HEK293T cells; HEK293T ELG1-luciferase reporter, luminescence, 16 h; Potency, µM (highest dose often 46 µM), without a hit: at the top dose activity change, positive = activation, most hits filed as activators; 1.3% of 330,000 active; note: % of control where 0% means no effect; nearly all actives have a fitted effect of over 60% in size
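HEK293T cells expressing luciferase-tagged ELG1 were exposed to compound or DMSO vehicle for 16 hr at 37 °C and 5% CO2. Luciferase activity was then measured with ONE-Glo after 30 min at room temperature.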
NPC1 prom act = activates the NPC1 promoter. Huh7 NPC1 promoter luciferase reporter, 24 h. Potency, µM (doses to about 9.22 µM), without a hit: at the top dose activation, most hits filed as activators. 2.4% of 320,000 active; note: % of control where 0% means no effect; nearly all actives have a fitted effect of over 60% in size
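Luminescence from an NPC1 promoter-driven luciferase reporter in stably transfected Huh7 cells was measured after 24 h compound treatment at 37 °C, followed by 10 min ambient incubation with luciferase detection reagent.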
FLuc modulator = firefly luciferase modulation, counter-screen for miR-21 project | P08659 | 6.9% of 360,000 active | purified FLuc, Km substrates, luminescence inhibition | AID 588342 | Potency, µM (top dose mostly 57.5 µM), without a hit: at the top dose activity change, negative = inhibition, hits mostly inhibitors;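 note: plate controls were vehicle for no effect and reference inhibitor for full effect; nearly all actives have a fitted effect of over 55% in size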
Target sequence (P08659 whole entry, looked up): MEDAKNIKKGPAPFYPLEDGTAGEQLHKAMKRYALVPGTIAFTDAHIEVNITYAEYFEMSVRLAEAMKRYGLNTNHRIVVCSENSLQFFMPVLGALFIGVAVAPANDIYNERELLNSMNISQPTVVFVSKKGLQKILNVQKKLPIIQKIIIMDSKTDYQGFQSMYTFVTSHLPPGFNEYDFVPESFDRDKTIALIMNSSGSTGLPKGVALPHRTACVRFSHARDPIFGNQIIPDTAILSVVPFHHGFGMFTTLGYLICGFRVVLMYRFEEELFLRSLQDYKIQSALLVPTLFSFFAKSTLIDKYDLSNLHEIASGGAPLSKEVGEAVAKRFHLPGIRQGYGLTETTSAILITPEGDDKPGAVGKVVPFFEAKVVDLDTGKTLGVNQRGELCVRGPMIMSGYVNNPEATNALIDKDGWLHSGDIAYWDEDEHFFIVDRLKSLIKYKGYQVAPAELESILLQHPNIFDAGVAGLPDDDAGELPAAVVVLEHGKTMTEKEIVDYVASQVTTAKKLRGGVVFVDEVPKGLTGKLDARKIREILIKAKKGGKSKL
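Biochemical qHTS of compounds, final roughly 60 µM downward over six points, against 10 nM purified firefly luciferase using Km concentrations of substrates (10 uM D-luciferin, 10 uM ATP) in Tris acetate pH 7.5 buffer; luminescence output.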
SMN2 splice enh = increases expression of the SMN2 splice variant. Potency, µM (series often up to 46.1 µM), for inactives: at the top dose activity change, positive = activation, actives largely listed as activators. HEK293 SMN2-luciferase splicing reporter, luminescence, 30-36 h. 2.8% of 210,000 active; note: % of control where 0% means no effect; nearly all actives have a fitted effect of over 55% in size
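qHTS luciferase splicing reporter: luminescence rises when SMN2 exon 7 is included in transfected HEK293 cells. Compound exposure lasted 30-36 h at 37C, with 4.5 mM final sodium butyrate as control, followed by a ONE-Glo read.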
* = called active by the depositor; ? = inconclusive; . = not tested or not shown; [ ] = dose if it differs, or a comment. Shown are actives, neighbours in structure and some others; about 7.3% of the full set was active somewhere. Calls come from the whole dose curve; as a rule, active = well fitted curve in the direction sought with a large enough effect; inconclusive = small, poorly fitted or top-dose-only effect, or another doubt; inactive = no such curve, though single readings can be large; an effect the other way counts as inactive or inconclusive. Potency is the fitted concentration of half-maximal effect.

SMILES	p53 reactivation	Rab9 prom act	ELG1 genotoxic	NPC1 prom act	FLuc modulator	SMN2 splice enh
O=C(CN1C(=O)S/C(=C\C=C\c2ccccc2)C1=O)Nc1ccc(C(=O)O)cc1	12.8%	3.1%	7.8%	3.0%	6.01µM*	.
O=C(O)c1ccc(N/N=C/C(Br)=C/c2ccccc2)cc1	?	0.316µM*	?	0.355µM*	0.477µM*	.
O=S(=O)(CCSc1ccccn1)c1nc2ccccc2s1	?	-4.4%	-10.0%	-1.2%	3.1%	11.2µM*
O=C(CCC(=O)c1cccs1)OCC(=O)N1CCN(C(=O)c2ccco2)CC1	5.9%	-5.8%	-2.3%	?	5.1%	11.7%
Cc1cccc(CC(C)NC(=O)c2cc(COc3ccc(F)cc3F)on2)n1 (stereo not drawn)	19.2%	22.7%	3.4%[9.26 µM]	16.4%	?	.
O=C(Nc1ccc(NC(=O)C2CC2)nc1)c1ccco1	27.4%	?	?	?	?	16.6%
CCC(C)NC(=O)CNC(=O)c1nn(-c2ccc(OC)c(Cl)c2)c(=O)c2ccccc12 (stereo not drawn)	-7.0%	-3.8%	-5.6%	-3.1%	-10.5%	.
O=C1NN(c2ccccc2)C(=O)/C1=C\c1ccc(-c2cc([N+](=O)[O-])ccc2O)o1	1.4%	-4.1%	1.3%	-3.1%	15.1µM*	.
CCN1CCC2(CCN(C(=O)c3cc(COc4cc(C)ccc4C)on3)C2)C1 (stereo not drawn)	2.0%	-2.4%	-0.3%	-6.5%	-0.3%	.
Cc1ccc2nc(SCc3nc4ccccc4c(=O)[nH]3)[nH]c2c1	-0.1%	2.82µM*	18.0%	?	9.53µM*	22.4µM*
CC(C)CC(NC(N)=O)C(=O)NCc1ccccc1Cl (stereo not drawn)	2.4%	18.9%	4.6%	5.0%	?	.
CCn1c(SCC(N)=O)nnc1-c1ccco1	-5.5%	0.8%	1.6%	8.4%	1.5%	7.3%
C/C(=N\NC(=S)Nc1ccccc1C)c1ccc(O)cc1	-2.0%	9.3%	3.2%	0.9%	21.3µM*	-10.0%
CCOc1cc(OCC)cc(C(=O)Nc2cccc(-c3nc4ccccc4[nH]3)c2)c1	.	.	.	.	-0.6%	-47.7%
O=C(O)c1cc(C(=O)O)cc(-c2ccc(/C=c3/sc4nc5ccccc5n4c3=O)o2)c1	2.2%	-2.4%	5.3%	-5.3%	?	6.5%
CN(C)c1ccc(NC(=S)NC(=O)/C=C/c2ccc(Cl)cc2)cc1	?	20.6%	11.2%	16.3%	4.78µM*	43.6%
CCn1cc(C(=O)OCC(=O)Nc2cccc(Cl)c2C)c(=O)c2ccc(C)nc21	.	.	.	.	4.0%	-2.7%
COc1ccc(-c2nnc(SCC(=O)Nc3ccccc3OC)o2)cc1	?	1.58µM*	?	2.82µM*	26.9µM*	11.2µM*
N#Cc1c(/N=C/c2cccs2)sc2c1CCC2	21.1%	2µM*	7.08µM*	3.16µM*	1.51µM*	17.8µM*
O=C(NCCN1CCCCC1)c1ccc(Cn2c(SCc3ccccc3)nc3cccnc32)cc1	.	.	.	.	12µM*	4.2%
CC(=O)N1CCC2(CC1)CCN(c1ccccc1)CC2	.	.	.	.	.	-14.0%
CCC(=O)N1c2ccccc2C(N(C(=O)CC)c2ccccc2)CC1C (stereo not drawn)	-3.0%	-1.5%	23.1µM*	-1.4%	-2.5%	.
S=C1NC=NC2N=CNC12 (stereo not drawn)	.	.	.	.	.	-37.9%
Cc1ccc(NC(=O)c2ccc3ncsc3c2)cc1S(=O)(=O)N(C)C	2.5%	0.355µM*	?	0.355µM*	2.13µM*	.
Cc1nn(-c2ccc(N3CCCCC3)nn2)c(C)c1CCC(=O)Nc1ccccc1F	6.3%	?	-0.1%	?	19µM*	.
COc1cc(Cl)ccc1OCc1cc(C(=O)NC(C)Cc2cccnc2)no1 (stereo not drawn)	10.3%	?	5.4%	?	8.49µM*	.
Cn1c(SCC(=O)Nc2nnc(-c3ccccc3)o2)nnc1C1CC1	12.3%	0.3%	1.2%	1.2%	13.5µM*	.
COc1ccc(OCc2cc(C(=O)NCC3CCCCO3)no2)c(Cl)c1 (stereo not drawn)	?	3.98µM*	?	?	?	.
CC(=O)c1ccc(NC(=O)COc2ccc3c(c2)OCO3)cc1	2.4%	-4.4%	11.5%	-3.4%	-17.0%	28.3%

Assay outcomes as filed in PubChem.
